From PubChem
USP17 block: blocks human USP17 ubiquitin-rhodamine cleavage; A8MUK1; purified USP17, Ub-rhodamine cleavage fluorescence, 3 h; inhibition, % at 50 µM; hit rate 6.5% among 47,000; AID 1645855
Target sequence (A8MUK1 whole entry, looked up): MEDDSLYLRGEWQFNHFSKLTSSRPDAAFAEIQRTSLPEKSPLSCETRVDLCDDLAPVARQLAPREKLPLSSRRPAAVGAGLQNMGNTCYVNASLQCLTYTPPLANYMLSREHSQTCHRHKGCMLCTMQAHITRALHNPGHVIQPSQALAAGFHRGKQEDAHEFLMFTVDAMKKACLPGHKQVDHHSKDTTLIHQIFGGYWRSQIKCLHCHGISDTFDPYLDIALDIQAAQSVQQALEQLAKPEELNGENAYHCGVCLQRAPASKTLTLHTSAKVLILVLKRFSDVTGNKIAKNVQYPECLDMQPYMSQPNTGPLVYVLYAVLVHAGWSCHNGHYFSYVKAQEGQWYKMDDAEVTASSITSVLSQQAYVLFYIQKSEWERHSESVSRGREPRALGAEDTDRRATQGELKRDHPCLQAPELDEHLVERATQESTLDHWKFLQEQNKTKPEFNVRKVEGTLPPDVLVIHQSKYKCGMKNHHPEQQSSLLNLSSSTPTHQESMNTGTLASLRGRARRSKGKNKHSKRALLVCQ
USP10 inh: blocks human USP10 ubiquitin-rhodamine cleavage. Q14694. purified USP10, Ub-rhodamine fluorescence, 60 min. inhibition, % at 20 µM. hit rate 1.1% among 47,000. AID 1645856
USP8 inh: blocks human USP8 ubiquitin-rhodamine cleavage | P40818 | AID 1645853 | inhibition, % at 20 µM | purified USP8, Ub-rhodamine cleavage fluorescence, 30 min | hit rate 4.2% among 47,000
USP30 block: inhibitors of human USP30 deubiquitinase; Q70CQ3; purified USP30, Ub-rhodamine cleavage fluorescence; inhibition, % at 25 µM; hit rate 5.3% among 47,000; AID 1645860
OTUD3 inh: blocks human OTUD3 ubiquitin-rhodamine cleavage; AID 1645858; hit rate 0.7% among 47,000; inhibition, % at 25 µM; purified OTUD3, Ub-rhodamine fluorescence, 2 h
USP28 inh: human USP28 deubiquitinase inhibition; Q96RU2; purified USP28, Ub-rhodamine cleavage fluorescence, 30 min; inhibition, % at 25 µM; hit rate 3% among 47,000; AID 1645857
* = called active by the depositor. A selection: hits, their analogues and other compounds. The true share with any hit is near 13%. Cut-off read from the data, not from the text of the source: active = inhibition above about 30%; inactive = the rest.

Screening CN1CCN(C(=O)c2c3c(NCC4CC4)ncnc3n3ccccc23)CC1 returned USP17 block -81, USP10 inh -13, USP8 inh -22, USP30 block -389, OTUD3 inh -78 and USP28 inh -83.
For Cc1ccc(C(=O)NCc2noc(C3CCCC3)n2)cc1C the results were USP17 block -1, USP10 inh 0, USP8 inh -1, USP30 block 3, OTUD3 inh -4 and USP28 inh -7.
Screening COc1ccc2cc(C(C)C(=O)NCc3ccccc3)ccc2c1 (centres undefined) returned USP17 block 12, USP10 inh 9, USP8 inh -12, USP30 block 42*, OTUD3 inh 14 and USP28 inh 28.
Screening Cc1nnc2ccc(C(=O)N3CCN(Cc4ccccc4)CC3)cn12 returned USP17 block -27, USP10 inh -10, USP8 inh -8, USP30 block -115, OTUD3 inh -11 and USP28 inh -23.
`CN1C[C@@H]2C[C@H](NC(=O)Nc3ccc4c(c3)OCO4)CN2Cc2ccccc21` gave USP17 block -9, USP10 inh -3, USP8 inh 0, USP30 block -9, OTUD3 inh -2 and USP28 inh 4.
Cc1noc2ncc(-c3nnc(-c4cccn4C)o3)cc12 was read as USP17 block -3, USP10 inh -6, USP8 inh -23 and OTUD3 inh 3.
Screening CCCCc1ccc(-c2cc(C(=O)NCCN3CCOCC3)c3cc(Br)ccc3n2)cc1 returned USP17 block 14, USP10 inh -2, USP8 inh -16, USP30 block 79*, OTUD3 inh 30* and USP28 inh 0.
For COc1ccccc1NC(=O)NCCc1cn(C)c2ncccc12 the results were USP17 block -2, USP10 inh -1, USP8 inh 13, USP30 block 0, OTUD3 inh 4 and USP28 inh 37*.
`CC(C)Cn1c(C2CCCCC2)nc2c(c(=O)c3ccccc3n2C)c1=O` gave USP17 block 12, USP10 inh 5, USP8 inh -2, USP30 block 5, OTUD3 inh -2 and USP28 inh -6.
Screening O=S(Cc1ccc2nonc2c1)c1cccs1 (centres undefined) returned USP17 block 1, USP10 inh 0, USP8 inh -2, USP30 block 17, OTUD3 inh 6 and USP28 inh 9.
COc1cccc(NC(=O)Nc2nccn(-c3ccc(F)cc3)c2=O)c1 was read as USP17 block 54*, USP10 inh 10, USP8 inh 10, USP30 block 10, OTUD3 inh -2 and USP28 inh -8.
CC(C)=CCC/C(C)=C/CC/C(C)=C/COc1c(O)cc(C=O)c(C=O)c1O was read as USP17 block 81*, USP10 inh 78*, USP8 inh 71*, USP30 block 44*, OTUD3 inh 84* and USP28 inh 81*.
Screening CC(=O)Nc1c2sscc-2[nH]c1=O returned USP17 block -20, USP10 inh 0, USP8 inh 0, USP30 block 70*, OTUD3 inh 24 and USP28 inh 4.
CCn1ccc2c(cc(C(=O)Nc3ccccc3C)n2C)c1=O was read as USP10 inh 2, USP8 inh 1, USP30 block -1, OTUD3 inh 1 and USP28 inh 16.
`O=C(CCn1c(=O)c2ccccc2n(Cc2cccc([N+](=O)[O-])c2)c1=O)N1CC=C(c2ccccc2)CC1` gave USP17 block 8, USP10 inh 16, USP8 inh -1, USP30 block 39*, OTUD3 inh 9 and USP28 inh 18.
For CN(C(=O)COC(=O)c1c2c(nc3ccccc13)CCC(C(C)(C)C)C2)c1ccccc1 (centres undefined) the results were USP17 block -41, USP10 inh -3, USP8 inh -35, USP30 block -158, OTUD3 inh -30 and USP28 inh -39.
For CN(Cc1ccccc1)S(=O)(=O)c1ccc(S(=O)(=O)N2CCN(C(=O)c3cccnc3)CC2)cc1 the results were USP17 block 23, USP10 inh 2, USP8 inh 1, USP30 block 74*, OTUD3 inh 2 and USP28 inh 20.
O=C(NCc1nnc(SCc2cccnc2)o1)c1cccs1 was read as USP17 block 5, USP10 inh 3, USP8 inh 1, USP30 block 6, OTUD3 inh 9 and USP28 inh 4.
`COc1ccc2c(C)c(CC(=O)N3CCC[C@H]3C(=O)O)c(=O)oc2c1OC` gave USP17 block 12, USP10 inh 1, USP8 inh 15, USP30 block 30, OTUD3 inh 13 and USP28 inh 14.
Screening CC(=O)NCCNS(=O)(=O)c1cccs1 returned USP17 block -6, USP10 inh -2, USP8 inh -1, USP30 block 7, OTUD3 inh 8 and USP28 inh 5.
Screening Cc1sc2nc(C3CC3)n(C3CCN(C(=O)C4CC4)CC3)c(=O)c2c1C returned USP17 block 23, USP10 inh 12, USP8 inh 14, USP30 block 33*, OTUD3 inh 13 and USP28 inh 13.
`CCOc1ccc(NC(=O)Cn2c(=O)n(CCCCC(=O)NCCc3ccccc3)c(=O)c3ccccc32)cc1` gave USP17 block 17, USP10 inh 15, USP8 inh 19, USP30 block 28, OTUD3 inh 19 and USP28 inh 8.
For O=C(Cn1cnc(-c2noc(-c3cccc(F)c3)n2)c1)Nc1ccccc1 the results were USP17 block 8, USP10 inh 27, USP8 inh 65*, USP30 block -6, OTUD3 inh -3 and USP28 inh -5.
CC(=O)Nc1ccc(S(=O)(=O)NCc2ccc(C(=O)NCCN3CCCCCC3)cc2)cc1 was read as USP17 block 35*, USP10 inh -6, USP8 inh -10, USP30 block -123, OTUD3 inh -27 and USP28 inh -6.
`Cc1ccc(CSc2ccc3nnc(-c4cccnc4)n3n2)cc1` gave USP17 block -4, USP10 inh 0, USP8 inh 3 and OTUD3 inh 10.
`O=C(NC1(c2nc(C3CC3)no2)CCCCC1)c1ccccc1Cl` gave USP17 block 6, USP10 inh 4, USP8 inh 7, USP30 block 15, OTUD3 inh 12 and USP28 inh 15.
